# Measurements published in PMC7862700, “An all-to-all approach to the identification of sequence-specific readers for epigenetic DNA modifications on cytosine”.
# Tests used:
# Assay in all cases: DAPPL (digital affinity profiling via proximity ligation, sequencing); 10 mM Tris-HCl pH 7.5, 50 mM NaCl, 1 mM DTT, 4% glycerol, room temperature, 30 min; GST-TFs on glutathione beads, 16-mer random dsDNA library, 0.1% formaldehyde crosslink after washing; high values mean tight binding
# Details in all cases: protein: recombinant; tags: N-terminal GST; dsDNA, one strand shown
# [1] = target: T1, FLI1 (Homo sapiens, UniProt Q01543 1-452)
# T1 sequence: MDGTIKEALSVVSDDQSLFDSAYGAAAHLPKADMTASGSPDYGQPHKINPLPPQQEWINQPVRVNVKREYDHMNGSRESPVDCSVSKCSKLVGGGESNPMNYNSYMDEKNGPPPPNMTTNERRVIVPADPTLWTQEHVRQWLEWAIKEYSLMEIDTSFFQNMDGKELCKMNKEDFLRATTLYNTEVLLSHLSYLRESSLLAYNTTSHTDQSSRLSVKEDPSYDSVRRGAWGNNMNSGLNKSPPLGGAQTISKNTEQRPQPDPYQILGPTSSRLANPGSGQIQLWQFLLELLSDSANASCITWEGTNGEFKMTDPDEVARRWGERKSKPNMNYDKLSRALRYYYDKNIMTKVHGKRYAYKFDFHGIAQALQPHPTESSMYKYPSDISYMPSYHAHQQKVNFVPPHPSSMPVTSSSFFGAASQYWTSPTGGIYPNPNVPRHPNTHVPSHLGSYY
# How it was run: (§1)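 Binding signal is given per hexamer as its read frequency for a factor divided by its frequency in the tag-only sample. GST-fused human transcription factors were expressed in yeast, captured on glutathione beads, barcoded with DNA and pooled with that sample, then incubated with 200 nmole of a 16-mer random double-stranded DNA library in Tris/NaCl/DTT/glycerol buffer for 30 min at room temperature. The pools were then washed, crosslinked, proximity-ligated, amplified by PCR and sequenced on an Illumina NextSeq500.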
# [2] = target: T2, ELK1 (Homo sapiens, UniProt P19419 1-428)
# T2 sequence: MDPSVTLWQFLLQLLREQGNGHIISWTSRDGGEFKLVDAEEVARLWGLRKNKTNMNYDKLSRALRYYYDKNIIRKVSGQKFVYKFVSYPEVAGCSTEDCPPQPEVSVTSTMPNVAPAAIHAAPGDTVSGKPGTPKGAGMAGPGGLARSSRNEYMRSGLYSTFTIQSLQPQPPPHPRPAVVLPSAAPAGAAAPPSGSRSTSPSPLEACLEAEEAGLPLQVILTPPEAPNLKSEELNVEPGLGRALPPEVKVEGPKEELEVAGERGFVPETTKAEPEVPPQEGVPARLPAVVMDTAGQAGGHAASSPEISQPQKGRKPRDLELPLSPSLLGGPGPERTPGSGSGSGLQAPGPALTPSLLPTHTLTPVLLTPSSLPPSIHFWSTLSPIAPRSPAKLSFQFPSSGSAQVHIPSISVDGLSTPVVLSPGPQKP
# How it was run: as §1
# [3] = target: T3, GABPA (Homo sapiens, UniProt Q06546 1-454)
# T3 sequence: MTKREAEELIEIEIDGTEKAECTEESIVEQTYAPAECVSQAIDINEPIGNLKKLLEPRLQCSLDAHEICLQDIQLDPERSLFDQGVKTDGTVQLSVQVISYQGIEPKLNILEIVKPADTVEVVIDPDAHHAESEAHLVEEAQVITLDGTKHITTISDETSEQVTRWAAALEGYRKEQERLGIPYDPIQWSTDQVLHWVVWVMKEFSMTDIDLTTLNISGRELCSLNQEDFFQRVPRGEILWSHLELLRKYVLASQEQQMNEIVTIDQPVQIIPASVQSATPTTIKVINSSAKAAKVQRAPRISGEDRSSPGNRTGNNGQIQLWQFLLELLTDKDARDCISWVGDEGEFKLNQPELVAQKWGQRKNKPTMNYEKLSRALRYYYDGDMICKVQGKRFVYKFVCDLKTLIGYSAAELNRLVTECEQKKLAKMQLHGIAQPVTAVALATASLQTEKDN
# How it was run: as §1
# [4] = target: T4, EHF (Homo sapiens, UniProt Q9NZC4 1-300)
# T4 sequence: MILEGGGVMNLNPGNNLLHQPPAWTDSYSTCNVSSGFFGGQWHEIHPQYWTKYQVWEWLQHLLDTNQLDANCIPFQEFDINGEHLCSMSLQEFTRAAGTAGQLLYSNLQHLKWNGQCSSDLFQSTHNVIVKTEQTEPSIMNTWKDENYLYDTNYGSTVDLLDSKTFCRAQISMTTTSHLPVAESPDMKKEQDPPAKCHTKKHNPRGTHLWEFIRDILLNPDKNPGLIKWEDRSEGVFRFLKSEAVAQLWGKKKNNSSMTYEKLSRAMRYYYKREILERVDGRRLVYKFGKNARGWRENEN
# How it was run: as §1
# [5] = target: SPI1 (Homo sapiens, UniProt P17947 1-270)
# How it was run: as §1
# [6] = target: SPIB (Homo sapiens, UniProt Q01892 1-262)
# SPIB, sequence (Q01892 whole entry): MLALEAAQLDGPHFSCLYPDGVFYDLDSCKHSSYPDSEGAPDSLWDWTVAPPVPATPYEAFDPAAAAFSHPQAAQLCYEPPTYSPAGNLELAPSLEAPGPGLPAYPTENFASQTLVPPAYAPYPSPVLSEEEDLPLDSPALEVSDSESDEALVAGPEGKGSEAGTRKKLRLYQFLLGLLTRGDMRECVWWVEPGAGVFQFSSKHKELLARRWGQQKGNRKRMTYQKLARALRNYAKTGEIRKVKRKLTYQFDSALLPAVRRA
# How it was run: as §1
# [7] = target: T5, ELK3 (Homo sapiens, UniProt P41970 1-407)
# T5 sequence: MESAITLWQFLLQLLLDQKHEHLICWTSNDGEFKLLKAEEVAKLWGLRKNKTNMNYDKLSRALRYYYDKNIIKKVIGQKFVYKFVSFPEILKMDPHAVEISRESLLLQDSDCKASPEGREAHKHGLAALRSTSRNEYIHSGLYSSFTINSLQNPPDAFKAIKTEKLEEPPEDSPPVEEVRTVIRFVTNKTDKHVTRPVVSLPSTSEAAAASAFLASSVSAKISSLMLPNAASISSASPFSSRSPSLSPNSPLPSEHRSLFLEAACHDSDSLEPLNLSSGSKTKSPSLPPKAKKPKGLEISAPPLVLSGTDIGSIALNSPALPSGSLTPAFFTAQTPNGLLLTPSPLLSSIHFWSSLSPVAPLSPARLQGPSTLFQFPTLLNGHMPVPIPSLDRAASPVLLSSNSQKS
# How it was run: as §1
# [8] = target: ETV5 (Homo sapiens, UniProt P41161 1-510)
# ETV5, sequence (P41161 whole entry): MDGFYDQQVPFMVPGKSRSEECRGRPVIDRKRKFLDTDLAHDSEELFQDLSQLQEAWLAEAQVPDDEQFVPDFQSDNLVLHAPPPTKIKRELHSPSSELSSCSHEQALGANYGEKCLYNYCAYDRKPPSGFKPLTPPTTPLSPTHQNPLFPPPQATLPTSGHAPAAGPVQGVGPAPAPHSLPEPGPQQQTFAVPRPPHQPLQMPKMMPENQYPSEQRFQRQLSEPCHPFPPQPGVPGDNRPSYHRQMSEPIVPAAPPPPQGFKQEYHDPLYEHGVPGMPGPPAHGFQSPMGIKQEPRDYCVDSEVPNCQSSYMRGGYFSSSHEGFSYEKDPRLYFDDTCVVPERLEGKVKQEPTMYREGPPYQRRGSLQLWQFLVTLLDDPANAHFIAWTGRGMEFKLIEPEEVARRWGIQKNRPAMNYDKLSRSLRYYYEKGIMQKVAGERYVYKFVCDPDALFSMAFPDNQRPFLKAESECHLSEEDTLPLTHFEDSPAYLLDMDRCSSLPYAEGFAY
# How it was run: as §1
# [9] = target: T6, SPIC (Homo sapiens, UniProt Q8N5J4 1-248)
# T6 sequence: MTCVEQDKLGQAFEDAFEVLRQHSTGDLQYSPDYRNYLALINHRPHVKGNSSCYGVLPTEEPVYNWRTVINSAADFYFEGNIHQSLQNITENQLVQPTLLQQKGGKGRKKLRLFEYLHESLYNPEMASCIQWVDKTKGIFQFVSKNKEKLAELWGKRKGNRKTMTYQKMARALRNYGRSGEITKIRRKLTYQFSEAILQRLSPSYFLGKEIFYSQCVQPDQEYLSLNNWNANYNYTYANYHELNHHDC
# How it was run: as §1
# [10] = target: ELF4 (Homo sapiens, UniProt Q99607 1-663)
# ELF4, sequence (Q99607 whole entry): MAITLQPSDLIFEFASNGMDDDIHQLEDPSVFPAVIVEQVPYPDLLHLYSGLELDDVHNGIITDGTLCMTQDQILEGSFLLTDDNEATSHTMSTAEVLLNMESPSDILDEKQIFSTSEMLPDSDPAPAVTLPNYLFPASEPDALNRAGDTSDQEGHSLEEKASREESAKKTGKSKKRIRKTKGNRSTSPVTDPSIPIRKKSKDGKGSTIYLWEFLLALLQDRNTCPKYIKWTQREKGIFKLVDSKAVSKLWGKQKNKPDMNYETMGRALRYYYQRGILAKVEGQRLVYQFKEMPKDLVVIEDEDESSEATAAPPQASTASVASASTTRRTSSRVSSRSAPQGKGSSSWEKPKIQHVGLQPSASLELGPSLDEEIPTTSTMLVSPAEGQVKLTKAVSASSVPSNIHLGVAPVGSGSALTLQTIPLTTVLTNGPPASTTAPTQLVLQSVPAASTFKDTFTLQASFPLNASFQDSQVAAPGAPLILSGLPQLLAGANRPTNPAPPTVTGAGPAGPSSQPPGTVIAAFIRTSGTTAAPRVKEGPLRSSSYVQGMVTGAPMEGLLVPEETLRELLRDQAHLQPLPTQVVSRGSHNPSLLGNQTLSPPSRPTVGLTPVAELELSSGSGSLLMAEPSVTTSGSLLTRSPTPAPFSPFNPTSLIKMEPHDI
# How it was run: as §1
# [11] = target: ETV1 (Homo sapiens, UniProt P50549 1-477)
# ETV1, sequence (P50549 whole entry): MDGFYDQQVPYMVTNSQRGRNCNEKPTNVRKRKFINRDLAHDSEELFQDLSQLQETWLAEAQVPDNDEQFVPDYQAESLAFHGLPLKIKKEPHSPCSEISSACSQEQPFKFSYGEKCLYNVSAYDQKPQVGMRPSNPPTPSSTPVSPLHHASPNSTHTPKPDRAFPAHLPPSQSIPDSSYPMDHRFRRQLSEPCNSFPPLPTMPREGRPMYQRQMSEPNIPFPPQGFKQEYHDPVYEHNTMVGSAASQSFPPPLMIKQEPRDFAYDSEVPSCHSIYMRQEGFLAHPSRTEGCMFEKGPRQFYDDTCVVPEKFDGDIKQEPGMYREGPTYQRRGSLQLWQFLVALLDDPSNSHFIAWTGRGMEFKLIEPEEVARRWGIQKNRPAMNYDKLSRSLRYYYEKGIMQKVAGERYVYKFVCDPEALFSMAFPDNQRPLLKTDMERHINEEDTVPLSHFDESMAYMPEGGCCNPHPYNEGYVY
# How it was run: as §1
# [12] = target: T7, ERF (Homo sapiens, UniProt P50548 1-548)
# T7 sequence: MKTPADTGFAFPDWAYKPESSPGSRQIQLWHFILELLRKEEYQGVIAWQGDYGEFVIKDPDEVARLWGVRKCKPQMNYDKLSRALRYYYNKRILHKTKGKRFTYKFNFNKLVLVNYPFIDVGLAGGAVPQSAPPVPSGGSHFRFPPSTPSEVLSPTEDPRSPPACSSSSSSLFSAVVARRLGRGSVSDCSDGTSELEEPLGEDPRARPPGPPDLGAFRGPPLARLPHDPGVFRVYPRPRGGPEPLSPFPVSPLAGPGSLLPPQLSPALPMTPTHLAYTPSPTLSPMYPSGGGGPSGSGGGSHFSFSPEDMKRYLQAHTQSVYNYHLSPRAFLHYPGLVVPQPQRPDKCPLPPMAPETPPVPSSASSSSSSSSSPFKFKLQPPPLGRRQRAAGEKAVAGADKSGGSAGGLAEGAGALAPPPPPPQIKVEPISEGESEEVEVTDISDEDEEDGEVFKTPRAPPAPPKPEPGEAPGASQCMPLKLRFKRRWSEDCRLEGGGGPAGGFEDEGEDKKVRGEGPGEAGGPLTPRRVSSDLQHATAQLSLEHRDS
# How it was run: as §1
# [13] = target: T8, ETV3L (Homo sapiens, UniProt Q6ZN32 1-361)
# T8 sequence: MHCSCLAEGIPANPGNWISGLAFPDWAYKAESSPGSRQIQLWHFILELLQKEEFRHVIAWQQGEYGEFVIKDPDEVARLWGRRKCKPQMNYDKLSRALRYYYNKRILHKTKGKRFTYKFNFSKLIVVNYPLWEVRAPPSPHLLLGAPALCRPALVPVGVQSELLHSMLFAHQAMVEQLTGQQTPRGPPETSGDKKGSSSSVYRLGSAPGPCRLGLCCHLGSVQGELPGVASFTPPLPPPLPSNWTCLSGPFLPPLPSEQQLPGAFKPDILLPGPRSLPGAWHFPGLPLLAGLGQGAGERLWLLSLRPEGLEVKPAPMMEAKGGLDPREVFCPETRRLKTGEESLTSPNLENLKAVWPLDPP
# How it was run: as §1
# [14] = target: T9, ETV3 (Homo sapiens, UniProt P41162-2 1-143)
# T9 sequence: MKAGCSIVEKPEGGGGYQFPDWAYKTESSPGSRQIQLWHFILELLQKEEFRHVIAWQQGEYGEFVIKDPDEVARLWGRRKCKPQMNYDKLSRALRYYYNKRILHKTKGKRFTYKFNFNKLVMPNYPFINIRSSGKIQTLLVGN
# How it was run: as §1
# [15] = target: ETV6 (Homo sapiens, UniProt P41212 1-452)
# ETV6, sequence (P41212 whole entry): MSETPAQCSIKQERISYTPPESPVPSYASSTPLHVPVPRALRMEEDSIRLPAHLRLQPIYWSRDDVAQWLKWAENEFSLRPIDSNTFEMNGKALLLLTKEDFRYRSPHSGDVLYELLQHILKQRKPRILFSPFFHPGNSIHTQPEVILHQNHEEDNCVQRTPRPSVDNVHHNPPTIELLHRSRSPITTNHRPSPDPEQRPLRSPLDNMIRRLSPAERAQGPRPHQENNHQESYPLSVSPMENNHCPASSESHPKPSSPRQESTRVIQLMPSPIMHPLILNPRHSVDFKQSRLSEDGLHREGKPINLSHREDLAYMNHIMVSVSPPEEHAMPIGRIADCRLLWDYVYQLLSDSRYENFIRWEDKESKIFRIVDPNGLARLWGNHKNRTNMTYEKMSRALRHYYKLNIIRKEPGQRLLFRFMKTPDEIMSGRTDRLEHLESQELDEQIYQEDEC
# How it was run: as §1
sequence,measurement,setting,value
GCGCGC,binding signal,[1],"1 fold enrichment (6-mer frequency, TF over GST control)"
same,binding signal,[2],"1.11 fold enrichment (6-mer frequency, TF over GST control)"
same,binding signal,[3],"1.05 fold enrichment (6-mer frequency, TF over GST control)"
same,binding signal,[4],"1.06 fold enrichment (6-mer frequency, TF over GST control)"
same,binding signal,[5],"1.05 fold enrichment (6-mer frequency, TF over GST control)"
same,binding signal,[6],"1.18 fold enrichment (6-mer frequency, TF over GST control)"
same,binding signal,[7],"1.01 fold enrichment (6-mer frequency, TF over GST control)"
same,binding signal,[8],"1.08 fold enrichment (6-mer frequency, TF over GST control)"
same,binding signal,[9],"1.15 fold enrichment (6-mer frequency, TF over GST control)"
same,binding signal,[10],"1.08 fold enrichment (6-mer frequency, TF over GST control)"
same,binding signal,[11],"1.09 fold enrichment (6-mer frequency, TF over GST control)"
same,binding signal,[12],"1.22 fold enrichment (6-mer frequency, TF over GST control)"
same,binding signal,[13],"1 fold enrichment (6-mer frequency, TF over GST control)"
same,binding signal,[14],"1.02 fold enrichment (6-mer frequency, TF over GST control)"
same,binding signal,[15],"1.03 fold enrichment (6-mer frequency, TF over GST control)"
